The entries come from a sample that favours hits as a whole.
DUX4 txn inh: blocks DUX4-driven transcriptional activation; AID 1224904; 293T-iDUX4 ZSCAN4-Gaussia luciferase reporter, 24 h; active compounds read low; hit rate 0.8% among 37,000; activity change, negative = inhibition, % (no concentration beside the values);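 active = mean inhibition of at least 10% in the main channel, exceeding the control channel by a set limit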
Of the large screens only hits and unclear results are named; the others gave an inactive call; ! = not confirmed by another sample.

CN(C)CC(=O)N1[C@H](C#N)[C@H](c2ccccc2-c2ccc(C(=O)N(C)C)cc2)[C@H]1CO	none
O=C(c1ccncc1)N1CC2(C1)[C@@H](c1ccccc1)[C@@H](CO)N2CC1CCCC1	DUX4 txn inh -28
COc1ccccc1C#Cc1ccc2c(c1)[C@H]1[C@H](CCN1C(=O)CN1CCOCC1)[C@H](CO)N2	DUX4 txn inh -21
COc1ccc2c3c(n(C)c2c1)[C@@H](CO)N(C)CC31CN(C(=O)c2ccccc2F)C1	DUX4 txn inh -35
CN(C)C(=O)[C@@H]1[C@@H](CO)[C@@H]2Cn3c(ccc(C4=CCCCC4)c3=O)[C@@H]2N1Cc1ccc2c(c1)OCO2	DUX4 txn inh -15
COc1ccccc1NC(=O)N1C[C@@H](O)COC[C@H]2O[C@H](CC(=O)NCc3ccccc3)CC[C@@H]21	none
O=C(C[C@@H]1C[C@H]2c3cc(NC(=O)CC4CC4)ccc3O[C@H]2[C@@H](CO)O1)NCc1cc(F)ccc1F	none
CN1CCCCN2[C@H](CO)[C@H](c3ccc(C#Cc4ccccc4F)cc3)[C@@H]2C1	none
CN1C(=O)c2cc(NC(=O)c3ccc(C(F)(F)F)cc3)ccc2OC[C@@H]2O[C@@H](CC(=O)NCc3ccc4c(c3)OCO4)CC[C@H]21	none
O=C(C[C@H]1C[C@H]2c3cc(NC(=O)Cc4ccncc4)ccc3O[C@H]2[C@H](CO)O1)NCCc1ccccc1	DUX4 txn inh -21
CCS(=O)(=O)NCC[C@H]1CC[C@@H](NS(=O)(=O)c2ccccc2C)[C@@H](CO)O1	none
CCC(=O)N1CC2(C1)CN(C(=O)c1ccccn1)[C@@H](CO)c1c2c2ccc(OC)cc2n1C	none
C[C@H]1CN([C@@H](C)CO)S(=O)(=O)c2ccc(-c3ccccc3F)cc2O[C@@H]1CN(C)C(=O)C1CC1	none
CCC(=O)NC[C@H]1[C@H](c2ccc(C3=CCCC3)cc2)[C@H](CO)N1C(C)=O	none
C[C@H]1CN([C@@H](C)CO)C(=O)c2c(c3ccccc3n2C)-c2ccccc2CO[C@H]1CN(C)Cc1ccncc1	none
CCCN(C)C[C@H]1Oc2cc(C#CC3CCCCC3)ccc2S(=O)(=O)N([C@H](C)CO)C[C@@H]1C	none
N#Cc1ccc(-c2ccc3c(c2)[C@@H]2[C@@H](CCN2C(=O)Cc2ccccc2)[C@H](CO)N3)cc1	none
CO[C@H]1CN(C)C(=O)c2cc(NS(=O)(=O)CC(F)(F)F)ccc2OC[C@@H](C)N(Cc2cccnc2)C[C@H]1C	none
C[C@H]1CN([C@@H](C)CO)C(=O)c2ccccc2-c2ccccc2CO[C@H]1CN(C)S(C)(=O)=O	none
CCS(=O)(=O)Nc1ccc2c(c1)C(=O)N(C)C[C@H](OC)[C@@H](C)CN(C(=O)CN(C)C)[C@@H](C)CO2	none
O=S(=O)(c1ccccc1)N1C[C@@H]2N[C@H](C1)C2c1ccc(-c2cccnc2)cc1 (some centres undefined)	DUX4 txn inh -13!
COc1ccc(C#Cc2ccc([C@@H]3[C@@H](CO)N4CCCCN(S(=O)(=O)c5ccccc5)C[C@H]34)cc2)cc1	none
O=C(c1ccc2c(c1)OCO2)N1C[C@@H]2[C@H](c3ccccc31)[C@@H](CO)N2Cc1ccccc1Cl	none
COc1ccc2c3c([nH]c2c1)[C@H](CO)N(C(=O)c1ccccc1)CC31CN(C(=O)CC2CC2)C1	none
O=C(c1ccncc1)N1CC2(C1)[C@H](c1ccccc1)[C@H](CO)N2CC1CCCC1	none
N#Cc1cccc(-c2ccc(C3[C@@H]4CN(C(=O)c5cccnc5)C[C@H]3N4)cc2)c1 (some centres undefined)	none
O=C(Cc1cccnc1)N1CC2(C1)[C@H](c1ccccc1)[C@H](CO)N2C(=O)C1CC1	none
CC(C)(O)C#Cc1ccc([C@@H]2[C@H](CO)N3CCCCN(S(C)(=O)=O)C[C@@H]23)cc1	none
C/C=C/c1ccc([C@@H]2[C@@H](CN(C)C(=O)CC)N(S(C)(=O)=O)[C@H]2CO)cc1	none
Cc1ccc(S(=O)(=O)N2C[C@@H](O)COC[C@@H]3O[C@H](CC(=O)N[C@@H]4CCN(Cc5ccccc5)C4)CC[C@H]32)cc1	none
CC(=O)N1CC(=O)N2[C@H](CO)[C@@H](c3ccc(C#Cc4cccnc4)cc3)[C@@H]2C1	none
C[C@@H]1CN([C@H](C)CO)C(=O)c2c(c3ccccc3n2C)-c2ccccc2CO[C@H]1CN(C)S(C)(=O)=O	none
O=C(NCc1ccc(F)cc1)[C@@H]1[C@@H](CO)[C@@H]2Cn3c(cccc3=O)[C@H]1N2Cc1cccnc1	none
C[C@@H]1CN([C@@H](C)CO)C(=O)c2c(c3ccccc3n2C)-c2ccccc2CO[C@@H]1CN(C)C(=O)Nc1cccc(Cl)c1Cl	DUX4 txn inh -35
N#Cc1ccc(-c2ccc([C@H]3[C@H]4CN(C(=O)Cc5ccccc5)CC(=O)N4[C@H]3CO)cc2)cc1	none
O=C(NC1CCCCC1)N1CC2(C1)[C@H](c1ccccc1)[C@H](CO)N2CC1CCCC1	DUX4 txn inh -26
COCC(=O)N1CC[C@H]2[C@H](CO)Nc3ccc(-c4ccc(C#N)cc4)cc3[C@H]21	none
C[C@@H]1CN([C@H](C)CO)C(=O)c2c(c3ccccc3n2C)-c2ccccc2CO[C@H]1CN(C)C(=O)Nc1ccccc1C(F)(F)F	none
O=C(Cc1ccccc1)N1CC[C@@H]2[C@@H](CO)Nc3ccc(-c4cccc(F)c4)cc3[C@@H]21	none
O=C(Cc1ccccc1)N1CC(=O)N2[C@@H](CO)[C@H](c3ccc(C#CCc4ccccc4)cc3)[C@@H]2C1	none

Screening results from PubChem BioAssay.
